A short description of assay [1]: antimalarial activity against Dd2 strain (AID 2302;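 active means growth inhibition above 50% at the single 2 µM test dose, taken to imply half-maximal potency below 2 µM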;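 further: 0% = DMSO untreated growth and 100% = chloroquine plus artemisinin killed control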). To be noted: P. falciparum Dd2 in RBCs, LDH growth readout, 72 h; at 2 µM; stronger effect = higher value.
The nature of assay [2]: human hepatoma cell viability loss – ATP luminescence, cytotoxicity control for P. falciparum antimalarial project, primary screen (AID 2303;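 active means inhibition above 50%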;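 further: 0% = DMSO wells and 100% = digitonin-killed cells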). The following applies: HepG2 viability, 24-48 h, at 10 µM, stronger effect = higher value.
For assay [3], the target named is L-lactate dehydrogenase (Plasmodium falciparum (isolate CDC / Honduras)) (UniProt Q27743). Nature of the assay: PfLDH activity inhibition – cell lysate, 3D7 strain, counter-screen for P. falciparum growth inhibition project (AID 2304).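 Further: 0% = vehicle and 100% = reference inhibitor.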 To be noted: P. falciparum 3D7 crude extract, LDH APAD/NBT absorbance; at 2 µM; stronger effect = higher value. In general terms: The purpose of a counterscreen is to sort out artefacts and off-target activity.

The nature of assay [4]: inhibition of 3D7 malaria parasite growth – strain 3D7 (AID 2306).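 Further: 0% = DMSO wells and 100% = chloroquine plus artemisinin control wells.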 The following applies: P. falciparum 3D7 erythrocytic growth, LDH absorbance, 72 h; at 2 µM; stronger effect = higher value.
The target of assay [5] is Calcium-dependent protein kinase 1 (Plasmodium falciparum (isolate 3D7)) (UniProt P62344). In words: PfCDPK1 kinase inhibitors, biochemical, TCAMS library (AID 1159585; cut-off not given, nearly all actives have IC50 up to about 0.98 µM;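 further: inhibitors leave more ATP so luminescence rises with inhibition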). The following applies: recombinant PfCDPK1, Kinase-Glo ATP depletion luminescence. Background: In Kinase-Glo more light means more ATP remaining.
Assay [6] addresses Plasmodium falciparum protein kinase 6 (PK6, PF3D7_1337100) (UniProt Q8IDW1). In words: PfPK6 kinase inhibitors, biochemical, TCAMS library (AID 1159586). To be noted: recombinant PfPK6, Kinase-Glo ATP depletion luminescence.
In assay [7] the target is Protein kinase 7 (PK7), Plasmodium falciparum 3D7 (PF3D7_0213400) (UniProt Q7YTF7). In words: inhibition of Plasmodium PK7 catalytic activity – biochemical, TCAMS antimalarial set, Kinase-Glo luminescence (AID 1159587). To be noted: recombinant PfPK7, Kinase-Glo ATP depletion luminescence.
Assay [8] addresses Calcium-dependent protein kinase 4 (Plasmodium falciparum (isolate 3D7)) (UniProt Q8IBS5). In words: PfCDPK4 kinase inhibitors, biochemical, TCAMS library (AID 1159588; cut-off not given, nearly all actives have IC50 up to about 0.91 µM). To be noted: recombinant PfCDPK4, Kinase-Glo ATP depletion luminescence.

Unmarked numbers belong to inactive results. For some of these results: Potency and affinity values are given separately. Active and inactive are the calls of the source. Unless noted, how the calls were made is not given here.

Chain of Calcium-dependent protein kinase 1 (Plasmodium falciparum (isolate 3D7)) (P62344 whole entry, looked up): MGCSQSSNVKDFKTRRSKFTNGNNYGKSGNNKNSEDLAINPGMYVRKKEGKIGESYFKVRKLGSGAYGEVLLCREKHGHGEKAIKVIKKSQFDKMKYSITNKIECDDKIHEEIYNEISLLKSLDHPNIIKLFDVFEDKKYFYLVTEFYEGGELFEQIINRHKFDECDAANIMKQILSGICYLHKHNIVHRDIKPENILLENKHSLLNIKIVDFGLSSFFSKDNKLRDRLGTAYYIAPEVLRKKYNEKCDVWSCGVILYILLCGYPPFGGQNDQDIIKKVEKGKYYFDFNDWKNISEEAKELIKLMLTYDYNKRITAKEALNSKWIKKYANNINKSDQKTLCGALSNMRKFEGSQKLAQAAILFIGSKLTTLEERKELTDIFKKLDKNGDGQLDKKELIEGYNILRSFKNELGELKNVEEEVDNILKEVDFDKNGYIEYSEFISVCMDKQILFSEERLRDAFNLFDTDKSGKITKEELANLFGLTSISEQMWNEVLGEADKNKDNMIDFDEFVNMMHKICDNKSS
Chain of Plasmodium falciparum protein kinase 6 (PK6, PF3D7_1337100) (Q8IDW1 1-305): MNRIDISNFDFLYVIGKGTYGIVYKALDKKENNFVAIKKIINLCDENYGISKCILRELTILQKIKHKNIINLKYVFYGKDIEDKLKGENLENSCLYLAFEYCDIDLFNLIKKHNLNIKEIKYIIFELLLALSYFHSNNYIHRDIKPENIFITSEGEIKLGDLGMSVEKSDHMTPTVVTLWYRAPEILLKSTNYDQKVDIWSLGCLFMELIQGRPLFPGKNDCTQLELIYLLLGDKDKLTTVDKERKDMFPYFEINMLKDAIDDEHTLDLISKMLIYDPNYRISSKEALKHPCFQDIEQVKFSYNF
Chain of L-lactate dehydrogenase (Plasmodium falciparum (isolate CDC / Honduras)) (Q27743 whole entry, looked up): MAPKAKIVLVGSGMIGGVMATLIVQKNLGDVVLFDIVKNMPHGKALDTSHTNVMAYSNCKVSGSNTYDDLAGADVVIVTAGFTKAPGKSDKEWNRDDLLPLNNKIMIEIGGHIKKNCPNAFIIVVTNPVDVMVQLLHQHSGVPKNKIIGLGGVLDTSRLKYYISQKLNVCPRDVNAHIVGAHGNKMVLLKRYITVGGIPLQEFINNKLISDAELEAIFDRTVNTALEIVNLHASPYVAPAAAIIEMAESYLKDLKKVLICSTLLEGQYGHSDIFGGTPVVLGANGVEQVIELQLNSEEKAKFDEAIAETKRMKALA
Chain of Protein kinase 7 (PK7), Plasmodium falciparum 3D7 (PF3D7_0213400) (Q7YTF7 1-343): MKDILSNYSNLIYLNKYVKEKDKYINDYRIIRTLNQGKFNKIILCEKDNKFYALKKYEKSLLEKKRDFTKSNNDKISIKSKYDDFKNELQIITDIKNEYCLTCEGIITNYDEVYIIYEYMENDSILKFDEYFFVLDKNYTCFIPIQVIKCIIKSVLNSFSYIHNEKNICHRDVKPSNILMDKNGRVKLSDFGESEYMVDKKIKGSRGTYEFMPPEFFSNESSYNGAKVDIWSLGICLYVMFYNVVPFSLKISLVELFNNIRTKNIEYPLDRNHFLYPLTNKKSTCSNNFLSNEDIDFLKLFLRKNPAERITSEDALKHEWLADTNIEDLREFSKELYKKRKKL
Chain of Calcium-dependent protein kinase 4 (Plasmodium falciparum (isolate 3D7)) (Q8IBS5 whole entry, looked up): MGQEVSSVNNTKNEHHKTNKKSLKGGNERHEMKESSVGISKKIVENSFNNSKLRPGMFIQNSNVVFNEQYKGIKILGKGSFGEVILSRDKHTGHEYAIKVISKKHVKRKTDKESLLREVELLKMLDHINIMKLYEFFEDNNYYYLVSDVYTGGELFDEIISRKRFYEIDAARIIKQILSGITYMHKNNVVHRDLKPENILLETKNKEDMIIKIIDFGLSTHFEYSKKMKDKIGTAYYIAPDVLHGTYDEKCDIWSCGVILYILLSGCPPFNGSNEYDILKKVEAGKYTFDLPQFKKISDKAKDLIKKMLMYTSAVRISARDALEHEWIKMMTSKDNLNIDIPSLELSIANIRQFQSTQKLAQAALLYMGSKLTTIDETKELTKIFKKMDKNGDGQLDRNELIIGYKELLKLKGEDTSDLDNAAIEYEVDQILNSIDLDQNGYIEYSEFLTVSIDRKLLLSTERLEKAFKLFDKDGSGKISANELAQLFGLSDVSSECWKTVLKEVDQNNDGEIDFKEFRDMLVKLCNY

A word on the inhibition: it is the drop in the measured response relative to a control, in per cent. As to `CCC(COCc1ccc(Cl)cc1)N(C)CCN(C)C(CC)COCc1ccc(Cl)cc1` (stereo not given), the growth inhibition in assay [1] is 78% (active); in assay [4], 95% (active). Besides, the values for the inhibition in assay [2] and in assay [3] were 89% (active) and -5%, respectively. Further, the outcome in assay [5], in assay [6], in assay [7] and in assay [8] was inactive.
`CCc1ccc(NC(=O)c2cccc(CN3CCCN(Cc4cccc(O)c4)CC3)c2)cc1`: the values for the growth inhibition in assay [1] and in assay [4] were 50% (active) and 99% (active), respectively. Besides, the inhibition in assay [2] was 53% (active); in assay [3] it was 3%. Moreover, the result in assay [5], in assay [6], in assay [7] and in assay [8] was inactive.
In the case of `O=C(/C=C/c1ccc(Cl)c(Cl)c1)NC1CCC(CN2CCC(c3nc4ncccc4[nH]3)CC2)CC1` (stereo not given), the results for the growth inhibition in assay [1] and in assay [4] were 2% and 101% (active), respectively. The figures for the inhibition in assay [2] and in assay [3] were 7% and -1%, respectively. For the same molecule, the outcome in assay [5], in assay [6], in assay [7] and in assay [8] was inactive.
In the case of `Cc1ccc(C)c(CC(=O)N2CCC(n3c(C)nc4ccc(F)cc43)CC2)c1`, the growth inhibition in assay [1] is 99% (active); in assay [4], 100% (active). Moreover, the inhibition in assay [2] is -2%; in assay [3] it was 1%. Also, the outcome in assay [5], in assay [6], in assay [7] and in assay [8] was inactive.
Turning to `COc1ccc2nccc([C@@H](O)CN3CCC(NCCNc4ccccn4)CC3)c2c1`, the growth inhibition in assay [1] was 14%; in assay [4], 101% (active). For the same molecule, the inhibition in assay [2] was 18%; in assay [3], -4%. The outcome in assay [5], in assay [6], in assay [7] and in assay [8] was inactive.
As to `Cc1cc(Nc2c(C(N)=O)cnc3cc(-c4ccoc4)ccc23)ccc1N1CCN(C)CC1`, the results for the growth inhibition in assay [1] and in assay [4] were 100% (active) and 101% (active), respectively. In addition, the inhibition in assay [2] is 7%; in assay [3], 1%. Moreover, the outcome in assay [5], in assay [6], in assay [7] and in assay [8] was inactive.
`Oc1ccc(CCNc2nc(NCc3ccccc3-c3cccc(Cl)c3)nc(N3CCNCC3)n2)cc1`: the growth inhibition was 11% in assay [1] and 84% (active) in assay [4]. In addition, the inhibition in assay [2] is 15%; in assay [3] it was -3%. The outcome in assay [5], in assay [6], in assay [7] and in assay [8] was inactive.
Turning to `CC(C)(C)CCOC(=O)N1CCc2c(cc(O)c(O)c2Cl)C(c2ccc(O)cc2)C1` (stereo not given), the growth inhibition is 95% (active) in assay [1] and 97% (active) in assay [4]. The inhibition is 2% in assay [2] and -2% in assay [3]. In addition, the outcome in assay [5], in assay [6], in assay [7] and in assay [8] was inactive.
With `O=C(NCc1ccc(C(F)(F)F)cc1)c1cccc(-c2nnc(-c3cccc(-c4cncnc4)c3)o2)c1`, the growth inhibition was 79% (active) in assay [1] and 96% (active) in assay [4]. The inhibition was 13% in assay [2] and -2% in assay [3]. Besides, the result in assay [5], in assay [6], in assay [7] and in assay [8] was inactive.
Turning to `Cc1nc(-c2ccc(-c3ccc(C(=O)Nc4ccc(I)c(OCC5CCCN5C)c4)cc3)c(C)c2)no1` (stereo not given), the growth inhibition was 39% in assay [1] and 97% (active) in assay [4]. The values for the inhibition in assay [2] and in assay [3] were 100% (active) and -2%, respectively. Also, the result in assay [5], in assay [6], in assay [7] and in assay [8] was inactive.
Regarding `CC1(C)N=C(N)N=C(N)N1OCCCOc1ccc(N)cc1`, the results for the growth inhibition in assay [1] and in assay [4] were 95% (active) and 96% (active), respectively. Further, the figures for the inhibition in assay [2] and in assay [3] were 66% (active) and 1%, respectively. The result in assay [5], in assay [6], in assay [7] and in assay [8] was inactive.
Regarding `Cc1c(Cc2ccccc2Cl)cnc2nc(N)nc(N)c12`, the growth inhibition in assay [1] is 96% (active); in assay [4] it was 91% (active). The inhibition in assay [2] is 67% (active); in assay [3] it was -2%. Further, the result in assay [5], in assay [6], in assay [7] and in assay [8] was inactive.
As to `Cc1c(CNCCCNc2nc3ccccc3[nH]2)[nH]c2cc(Cl)cc(Cl)c12`, the growth inhibition in assay [1] was -1%; in assay [4], 101% (active). The inhibition is 59% (active) in assay [2] and -6% in assay [3]. Also, the outcome in assay [5], in assay [6], in assay [7] and in assay [8] was inactive.
As for `Cc1[nH]c(C)c(-c2ccc(-c3ccc(OC(F)(F)F)cc3)cc2)c(=O)c1Br`, the growth inhibition was 97% (active) in assay [1] and 96% (active) in assay [4]. Also, the inhibition is 33% in assay [2] and -3% in assay [3]. The outcome in assay [5], in assay [6], in assay [7] and in assay [8] was inactive.
In the case of `C[C@@H]1CN(c2cnn(C/C=C/c3ccc(NC(=O)c4ccc5nonc5c4)cc3)c(=O)c2Cl)C[C@H](C)N1`, the growth inhibition in assay [1] was 35%; in assay [4], 94% (active). The inhibition in assay [2] was 71% (active); in assay [3], -3%. The outcome in assay [5], in assay [6], in assay [7] and in assay [8] was inactive.
Consider `Cc1cc(Cl)c(S(=O)(=O)NC2CCCC2)cc1OCC(=O)NC1CCCCC1`, for which the growth inhibition in assay [1] was 91% (active); in assay [4] it was 97% (active). Besides, the values for the inhibition in assay [2] and in assay [3] were 19% and -6%, respectively. In addition, the outcome in assay [5], in assay [6], in assay [7] and in assay [8] was inactive.
As for `Nc1ncnc2c1ncn2C(CO)Cc1ccc(O)cc1` (stereo not given), the growth inhibition in assay [1] was 0%; in assay [4], 93% (active). The inhibition in assay [2] is -5%; in assay [3], -2%. The outcome in assay [5], in assay [6], in assay [7] and in assay [8] was inactive.
Regarding `N=c1ccn(CC(=NO)c2ccc(Cl)c(Cl)c2)cc1`, the growth inhibition was 81% (active) in assay [1] and 87% (active) in assay [4]. Moreover, the inhibition is 23% in assay [2] and -2% in assay [3]. Besides, the outcome in assay [5], in assay [6], in assay [7] and in assay [8] was inactive.
With `O=C1CCCN1CCCNCc1cccc(-c2ccc(-c3nc4ccc(C(F)(F)F)cc4[nH]3)s2)c1`, the growth inhibition is 99% (active) in assay [1] and 100% (active) in assay [4]. In addition, the values for the inhibition in assay [2] and in assay [3] were 19% and -4%, respectively. The result in assay [5], in assay [6], in assay [7] and in assay [8] was inactive.
Regarding `COc1c(C2CCN(CCN3CCC(NC(=O)c4ccc(-c5ccc(C(F)(F)F)cc5)cc4)CC3)CC2)ccc2c1CCCC2`, the results for the growth inhibition in assay [1] and in assay [4] were 35% and 82% (active), respectively. The inhibition in assay [2] was 42%; in assay [3] it was 0%. Also, the result in assay [5], in assay [6], in assay [7] and in assay [8] was inactive.

The values above are taken from PubChem BioAssay.
